# The sample as a whole holds a higher share of the strongest signals than the screen did.
# Columns and labels:
# Test in all cases: glycan array binding signal (z-score within array); higher = stronger binding
# Conditions in all cases: glycan notation: IUPAC condensed, linker removed; mutation: D21K
# [1] = biological target: Fuc(a1-2)Gal(b1-3)GalNAc(a1-3)[Fuc(a1-2)]Gal(b1-4)GlcNAc
# Outline: (§1)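 From the Consortium for Functional Glycomics database, 3228 arrays were curated, keeping only those whose protein sequence was available. Binding is given as a within-array Z-score averaged across arrays sharing a protein sequence and across linkers. Negative Z-scores can be read as non-binding.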
# [2] = biological target: Fuc(a1-2)Gal(b1-4)[Fuc(a1-3)]GlcNAc
# Outline: as §1
# [3] = biological target: Fuc(a1-2)[Gal(a1-3)]Gal(b1-4)GlcNAc
# Outline: as §1
# [4] = biological target: Fuc(a1-2)[Gal(a1-3)]Gal(b1-4)GlcNAc(b1-3)GalNAc
# Outline: as §1
# [5] = biological target: Fuc(a1-2)[Gal(a1-3)]Gal(b1-4)GlcNAc(b1-3)[Fuc(a1-2)[Gal(a1-3)]Gal(b1-4)GlcNAc(b1-6)]GalNAc
# Outline: as §1
# [6] = biological target: Fuc(a1-2)[Gal(a1-3)]Gal(b1-4)GlcNAc(b1-6)GalNAc
# Outline: as §1
# [7] = biological target: Fuc(a1-2)[Gal(a1-3)]Gal(b1-4)[Fuc(a1-3)]GlcNAc
# Outline: as §1
# [8] = biological target: Fuc(a1-2)[GalNAc(a1-3)]Gal(b1-4)GlcNAc(b1-2)Man(a1-3)[Fuc(a1-2)[GalNAc(a1-3)]Gal(b1-4)GlcNAc(b1-2)Man(a1-6)]Man(b1-4)GlcNAc(b1-4)GlcNAc
# Outline: as §1
# [9] = biological target: Fuc(a1-2)[GalNAc(a1-3)]Gal(b1-4)GlcNAc(b1-3)[Fuc(a1-2)[GalNAc(a1-3)]Gal(b1-4)GlcNAc(b1-6)]GalNAc
# Outline: as §1
# [10] = biological target: Gal(a1-3)Gal(b1-4)GlcNAc(b1-2)Man
# Outline: as §1
# [11] = biological target: Gal(a1-4)GlcNAc
# Outline: as §1
# [12] = biological target: Gal(a1-6)Glc
# Outline: as §1
# [13] = biological target: Gal(b1-3)GalNAc(b1-3)Gal(a1-4)Gal(b1-4)Glc
# Outline: as §1
# [14] = biological target: Gal(b1-3)GalNAc(b1-4)[Neu5Ac(a2-3)]Gal(b1-4)Glc
# Outline: as §1
# [15] = biological target: Gal(b1-3)GlcNAc(b1-2)Man(a1-3)[GlcNAc(b1-4)][Gal(b1-3)GlcNAc(b1-2)Man(a1-6)]Man(b1-4)GlcNAc(b1-4)GlcNAc
# Outline: as §1
# [16] = biological target: Gal(b1-3)GlcNAc(b1-3)Gal(b1-4)Glc
# Outline: as §1
# [17] = biological target: Gal(b1-3)GlcNAc(b1-3)Gal(b1-4)GlcNAc(b1-3)Gal(b1-4)GlcNAc(b1-2)[Gal(b1-3)GlcNAc(b1-3)Gal(b1-4)GlcNAc(b1-3)Gal(b1-4)GlcNAc(b1-6)]Man(a1-6)[Gal(b1-3)GlcNAc(b1-3)Gal(b1-4)GlcNAc(b1-3)Gal(b1-4)GlcNAc(b1-2)Man(a1-3)]Man(b1-4)GlcNAc(b1-4)[Fuc(a1-6)]GlcNAc
# Outline: as §1
# [18] = biological target: Gal(b1-3)GlcNAc6S
# Outline: as §1
# [19] = biological target: Gal(b1-3)[Fuc(a1-4)]GlcNAc(b1-2)Man(a1-3)[Gal(b1-3)[Fuc(a1-4)]GlcNAc(b1-2)Man(a1-6)]Man(b1-4)GlcNAc(b1-4)[Fuc(a1-6)]GlcNAc
# Outline: as §1
# [20] = biological target: Gal(b1-3)[GlcNAc(b1-6)]GalNAc
# Outline: as §1
# [21] = biological target: Gal(b1-4)GlcNAc(b1-3)Gal(b1-4)GlcNAc(b1-2)Man(a1-3)[Gal(b1-4)GlcNAc(b1-3)Gal(b1-4)GlcNAc(b1-2)Man(a1-6)]Man(b1-4)GlcNAc(b1-4)[Fuc(a1-6)]GlcNAc
# Outline: as §1
# [22] = biological target: Gal(b1-4)GlcNAc(b1-3)Gal(b1-4)GlcNAc(b1-3)Gal(b1-4)GlcNAc(b1-3)Gal(b1-4)GlcNAc(b1-2)[Gal(b1-4)GlcNAc(b1-3)Gal(b1-4)GlcNAc(b1-3)Gal(b1-4)GlcNAc(b1-3)Gal(b1-4)GlcNAc(b1-6)]Man(a1-6)[Gal(b1-4)GlcNAc(b1-3)Gal(b1-4)GlcNAc(b1-3)Gal(b1-4)GlcNAc(b1-3)Gal(b1-4)GlcNAc(b1-2)Man(a1-3)]Man(b1-4)GlcNAc(b1-4)[Fuc(a1-6)]GlcNAc
# Outline: as §1
# [23] = biological target: Gal(b1-4)GlcNAc(b1-3)Gal(b1-4)GlcNAc(b1-3)GalNAc
# Outline: as §1
# [24] = biological target: Gal(b1-4)GlcNAc(b1-3)Gal(b1-4)GlcNAc(b1-6)[Gal(b1-3)]GalNAc
# Outline: as §1
# [25] = biological target: Gal(b1-4)GlcNAc(b1-3)Gal(b1-4)[Fuc(a1-3)]GlcNAc(b1-3)Gal(b1-4)[Fuc(a1-3)]GlcNAc
# Outline: as §1
# [26] = biological target: Gal3S6S(b1-4)GlcNAc
# Outline: as §1
# [27] = biological target: Gal6S(b1-3)GlcNAc6S
# Outline: as §1
binder,measurement,setting,value
KILRGVCKKIMRTFLRRISKKILTGKK [C7A (Sus scrofa)],glycan array binding signal (z-score),[1],-0.784
same,glycan array binding signal (z-score),[2],-1.12
same,glycan array binding signal (z-score),[3],0.504
same,glycan array binding signal (z-score),[4],-1.37
same,glycan array binding signal (z-score),[5],-0.287
same,glycan array binding signal (z-score),[6],0.121
same,glycan array binding signal (z-score),[7],1.3
same,glycan array binding signal (z-score),[8],-0.971
same,glycan array binding signal (z-score),[9],0.698
same,glycan array binding signal (z-score),[10],-0.255
same,glycan array binding signal (z-score),[11],-1.02
same,glycan array binding signal (z-score),[12],-1.76
same,glycan array binding signal (z-score),[13],2.25
same,glycan array binding signal (z-score),[14],0.649
same,glycan array binding signal (z-score),[15],0.213
same,glycan array binding signal (z-score),[16],-0.894
same,glycan array binding signal (z-score),[17],0.352
same,glycan array binding signal (z-score),[18],1.73
same,glycan array binding signal (z-score),[19],-1.63
same,glycan array binding signal (z-score),[20],-0.867
same,glycan array binding signal (z-score),[21],3.05
same,glycan array binding signal (z-score),[22],-0.172
same,glycan array binding signal (z-score),[23],2.33
same,glycan array binding signal (z-score),[24],2.48
same,glycan array binding signal (z-score),[25],-0.696
same,glycan array binding signal (z-score),[26],2.5
same,glycan array binding signal (z-score),[27],2.66

# — the supplement of paper PMC8728848
